Compound activity deposited in PubChem BioAssay by National Center for Advancing Translational Sciences (NCATS).
The list is not random: actives were taken first. Their share in the collection is about 8.1%.
PINK1 modulator – modulators of PINK1 expression; 0.2% of 410,000 active; Potency, µM (doses to about 76.6 µM), inactives show at the top dose activation (PINK1 increase), actives largely listed as activators; PINK1 immunofluorescence, high-content cytometry, 24 h; AID 624263; active = well fitted activation curve with a large enough effect; inconclusive = small, poorly fitted or top-dose-only effect; cell line not stated here; also: % of control where 0% means no effect; nearly all actives have a fitted effect of over 65% in size
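Measures PINK1 amount and localization on or inside mitochondria by immunofluorescence. Stable cells get compounds at 5 concentrations for 24 hours before fixation and staining; CCCP controls included.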
RORg inh – ROR gamma (mouse) transcription inhibition | Drosophila S2 Gal4-RORgamma UAS-luciferase reporter, 20 h | 5.4% of 310,000 active | Potency, µM (highest dose often 53.6 µM), without a hit: at the highest dose activity change, negative = inhibition, usual class: inhibitors | P51450; also: % is scaled to controls: 0 for no effect and ±100 for the full control effect; nearly all actives have a fitted effect of over 60% in size
Target sequence (P51450 whole entry, looked up, the tested form may be a part): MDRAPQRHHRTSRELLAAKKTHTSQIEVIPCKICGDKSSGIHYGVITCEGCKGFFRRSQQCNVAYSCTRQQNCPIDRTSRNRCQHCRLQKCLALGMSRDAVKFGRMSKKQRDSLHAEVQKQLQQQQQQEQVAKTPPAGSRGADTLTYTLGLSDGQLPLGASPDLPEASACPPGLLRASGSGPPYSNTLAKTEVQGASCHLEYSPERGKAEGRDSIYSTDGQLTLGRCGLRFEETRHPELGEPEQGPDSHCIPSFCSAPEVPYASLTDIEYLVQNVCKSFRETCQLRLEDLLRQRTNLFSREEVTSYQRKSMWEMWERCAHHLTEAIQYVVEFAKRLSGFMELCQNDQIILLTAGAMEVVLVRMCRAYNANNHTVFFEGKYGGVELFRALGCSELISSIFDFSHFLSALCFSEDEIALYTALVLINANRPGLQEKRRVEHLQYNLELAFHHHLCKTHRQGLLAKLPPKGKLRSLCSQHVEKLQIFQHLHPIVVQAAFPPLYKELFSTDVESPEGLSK
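A Gal4/UAS one-hybrid system in insect cells: metallothionein-promoter Gal4–ROR gamma fusion plus Photinus luciferase reporter. Copper sulfate 700 uM final, 20 hr ambient incubation, luminescent detection after 10 min with reagent.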
ClpP mod – qHTS Assay for Activators of ClpP. ATP-dependent Clp protease proteolytic subunit (Bacillus subtilis (strain 168)), P80244. AID 651965, 2013. 1.9% of 340,000 active. purified B. subtilis ClpP, FRET peptide cleavage, 20 min. Potency, µM (top dose mostly 57.5 µM), without a hit: at the top dose activity change, negative = active; active = well fitted falling curve with a large enough effect; inconclusive = small, poorly fitted or top-dose-only effect; inactive = no such curve, though single readings can be large or run the other way; also: the source files actives as falling curves though it sought activators and does not explain the sign; nearly all actives have a fitted effect of over 65% in size
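Buffer: 100 mM Tris/HCl pH8, 100 mM KCl, 0.05% low protease BSA, 2.5% glycerol, 0.01% Tween-20. ClpP 10 microg/mL final; 20 min RT; delta FRET normalized to ADEP and DMSO controls.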
Epigenetic reg – derepresses silenced GFP reporter in murine cells; murine LDR cells, GFP reporter derepression, 30 h; Potency, µM (doses to about 53.9 µM), without a hit: at the top dose GFP activation, actives largely listed as activators; 0.2% of 280,000 active; also: % of control where 0% means no effect; nearly all actives have a fitted effect of over 60% in size
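Readout is the number of GFP-expressing murine LDR cells, counted by cytometry following washing. Cells were treated with compound for 30 h at 37 C; the stably integrated CMV-GFP locus is normally silent.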
Gal4-VP16 FLuc – counter-screen for ROR gamma inhibitors: Gal4-VP16 reporter; Drosophila S2 Gal4-VP16 UAS-luciferase, luminescence, 20 h; Potency, µM (highest dose often 53.6 µM), inactives show top-dose activity, negative = inhibition, hits mostly inhibitors; 3.5% of 310,000 active; AID 2546;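 also: Gal4-VP16 expression switched on by copper sulfate through the metallothionein promoter; % is scaled to controls: 0 for no effect and ±100 for the full control effect; nearly all actives have a fitted effect of over 50% in size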
Sfp inh – inhibitors of Bacillus subtilis Sfp phosphopantetheinyl transferase | 3.5% of 310,000 active | Biochemical Sfp PPTase activity, qHTS | Potency, µM, without a hit: largest response in the series, negative = inhibition, usual class: inhibitors | Q9F4F7;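 also: the enzyme is Sfp with the accession as filed and its product quenches rhodamine fluorescence; 0% = enzyme reaction without inhibitor and -100% = no enzyme wells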
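Fluorescence-quenching assay: 15 nM Sfp-PPTase preincubated 15 min at room temperature with compound, then 5 uM rhodamine-CoA and 12.5 uM BHQ-2-labelled YbbR peptide added. Fluorescence (ex 525/em 598 nm) read at start and after 30 min; difference gives rate.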
Numbers without * were called inactive; ? = inconclusive; / = not tested or not shown; [ ] = dose if it differs, or a comment. Unless noted, calls follow the shape of the dose curve; as a rule, active = well fitted curve in the direction sought with a large enough effect; inconclusive = small, poorly fitted or top-dose-only effect, or another doubt; inactive = no such curve, though single readings can be large; an effect the other way counts as inactive or inconclusive. Potency is read from the fitted curve at half-maximal effect.

SMILES	PINK1 modulator	RORg inh	ClpP mod	Epigenetic reg	Gal4-VP16 FLuc	Sfp inh
COc1ccc(C(=O)[C@H]2[C@H]3C(=O)N(c4ccc(OC(C)=O)cc4)C(=O)[C@H]3C3C=CC=NN32)cc1 (stereo partly drawn)	-2%	-9%	/	1%	-14%	2%
CCc1ccc(-n2nc(CO)c(C(=O)NCc3cccs3)n2)cc1	6%	/	-19%	-3%	/	/
N#C/C(=C(/O)COC(=O)COc1cccc(Br)c1)c1nc2ccccc2[nH]1	5%	-11%	-2%	3%	13µM*	6%
CCn1cc([N+](=O)[O-])c(C(=O)N2N=C(c3ccc4ccccc4c3)CC2c2ccccc2O)n1 (stereo not drawn)	-2%	-6%	1%	1%	-28%	6%
NS(=O)(=O)c1ccc(NS(=O)(=O)c2ccc(C3CNC(=O)C3)cc2)cc1 (stereo not drawn)	-1%	-2%	28µM*	/	?	14%
Cc1oc(=O)c(NC(=O)c2ccc(Cl)cc2)cc1C(=O)c1ccccc1	6%	16%	-1%	3%	-12%	8.9µM*
COc1ccccc1NC(=O)CSc1n[nH]c(-c2ccccn2)n1	-3%	6.3µM*	-3%	/	5µM*	-8%
CC(=O)NCCc1ccc(O)c(O)c1	/	/	/	0%	/	/
Cc1ccc(CNC(=O)C(=O)NCC(c2cccs2)S(=O)(=O)c2ccc(C)cc2)cc1 (stereo not drawn)	2%	/	1%	3%	/	/
Cc1cccc(C)c1NC(=S)N/N=C/c1ccc(OCCC(C)C)cc1	10%	1.6µM*	3%	1%	2.8µM*	13%
COc1ccc2nc(N(Cc3cccnc3)C(=O)CCc3ccccc3)sc2c1	7%	/	-1%	1%	/	/
O=C(NCC1Cc2cccc(-c3ncccn3)c2O1)c1cccc(-c2ccccc2F)c1 (stereo not drawn)	0%	/	/	/	/	/
Cc1ccc2oc(C(=O)Nc3cccc(Cl)c3)cc(=O)c2c1	2%	/	-13%	2%	/	/
O=C(O)c1[nH]c2ccccc2c1NS(=O)(=O)c1ccc(F)cc1	2%	3%	0%	/	15%	7%
CCC(=O)NC(c1cc(Cl)c2cccnc2c1O)C(C)C (stereo not drawn)	3%	/	/	/	/	/
O=S(=O)(CC(CN1CCCCC1)N1CCCCC1)c1ccc2ccccc2c1 (stereo not drawn)	-1%	13µM*	/	0%	?	1%
NCCCNC(=O)c1ccc(/C=N/O)nc1	2%	0%	/	5%	-3%	71µM*
CC(C)OC(=O)[C@@H]1CC[C@H](C)[C@@H](CCCC=O)O1	/	-3%	/	0%	3%	13%
COc1ccccc1OC(C)C(=O)Nc1cccc(-c2nc3ccccc3o2)c1 (stereo not drawn)	-1%	/	?	?	/	/
CCCCNS(=O)(=O)c1ccc2nc(SCC(=O)Nc3sccc3C#N)[nH]c2c1	?	4%	-2%	2%	13µM*	63µM*
O=C(CCN1CCc2ccccc2CC1)c1ccc2c(c1)OCCO2	-1%	6.3µM*	6%	-1%	4µM*	40µM*
Cc1ccc2oc(-c3cccc(NC(=O)c4cccc5c(Cl)cccc45)c3)nc2c1	2%	/	-19%	-1%	/	/
Clc1ccc(-n2cccc2CN2CCOc3ccc(CN4CCOCC4)cc3C2)nc1	0%	/	/	/	/	/
CC(NC(=S)Nc1ccccc1Cl)C(c1ccccc1)N1CCOCC1 (stereo not drawn)	0%	4µM*	-1%	3%	?	-4%
CCN(CC)c1ccc2cc(-c3nnc(-c4cccc(Cl)c4)o3)c(=O)oc2c1	18%	/	28µM*	?	/	/
SMILES	PINK1 modulator	RORg inh	ClpP mod	Epigenetic reg	Gal4-VP16 FLuc	Sfp inh
CC(C)[C@@H](OCc1ccccc1)[C@H](C)CO/N=C1/[C@H]2OC2[C@@H](O)[C@H]2[C@H]1CCn1c(=O)n(-c3ccccc3)c(=O)n12 (stereo partly drawn)	/	9%[10 µM]	/	1%[10.1 µM]	-17%[10 µM]	5%
O=C(c1ccccc1)N1N=C(C(F)(F)F)CC1(O)c1ccc(F)cc1 (stereo not drawn)	7%	20µM*	0%	/	?	2%
CCCC(=O)NC(c1ccco1)c1cc([N+](=O)[O-])c2cccnc2c1O (stereo not drawn)	0%	5.6µM*	/	1%	5µM*	14µM*
Cn1cccc1/C=N/NC(=O)c1cc2ccccc2cc1O	1%	1.4µM*	/	/	2µM*	8%
Fc1cccc(Cl)c1C1Nc2cccc3cccc(c23)N1	2%	/	1%	/	/	-15%
COCCn1c(=S)[nH]c2cc(C(=O)N3CCc4ccccc43)ccc2c1=O	?	13µM*	-1%	-1%	?	-6%
